TbPYK inhibitor: blocks Trypanosoma brucei pyruvate kinase | Potency, µM (doses to about 76.8 µM), without a hit: at the top dose activity, negative = inhibition, actives largely listed as inhibitors | TbPYK enzyme, Kinase-Glo Plus ATP luminescence, 45 min | 0.12% of 410,000 active; further: potency means the concentration at half of the fitted maximal effect; on the % scale 0 is the no-effect control and ±100 the full control effect; nearly all actives have a fitted effect of over 50% in size
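Glycolytic pyruvate kinase of T. brucei was incubated with substrate, test compound and 130 uM ADP for 45 minutes at room temperature. Luminescent Kinase-Glo Plus signal was measured after 10 minutes.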
Shiga toxin inh: inhibitors of Shiga toxin in Vero cells; Vero cells, Shiga toxin protein synthesis inhibition reporter; inhibition, % at 38.7 µM; 9.2% of 290,000 active; AID 2315; in the data active means inhibition mostly above about 28%, no sharp cut-off; inactive means mostly below about 43%; further: 0% is about no effect
Sm TGR inh: blocks Schistosoma mansoni thioredoxin glutathione reductase; purified TGR, DTNB reduction, TNB absorbance 405 nm; Potency, µM (top dose mostly 114 µM), for the others: at the highest dose activity change, negative = inhibition, hits mostly inhibitors; 3% of 360,000 active; AID 485364; further: potency means the concentration at half of the fitted maximal effect; on the % scale 0 is the no-effect control and ±100 the full control effect; nearly all actives have a fitted effect of over 60% in size
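TGR 20 nM + NADPH 100 uM (dispensed conc.), cpd preinc 15 min RT; start with NADPH (500 uM addition) then DTNB (15 mM addition). Kinetic TNB absorbance, 405 nm filter. Four-parameter Hill fit across titration.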
LmPK inh: blocks Leishmania mexicana pyruvate kinase activity; 0.37% of 290,000 active; Q27686; purified LmPK, Kinase-Glo ATP luminescence, 1 h; AID 1721; Potency, µM (titrated, usually from 57.5 µM), inactives show at the top dose activity change, negative = inhibition, usual class: inhibitors; further: potency means the concentration at half of the fitted maximal effect; on the % scale 0 is the no-effect control and ±100 the full control effect
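Purified LmPK (0.1 nM) with 0.5 mM PEP and 0.1 mM ADP in imidazole buffer pH 7.2 with MgCl2/KCl, 1 h at room temperature. ATP formed was read by luciferase luminescence and normalized to no-enzyme and uninhibited controls.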
FBPA Giardia inh: blocks Giardia fructose-bisphosphate aldolase activity. Potency, µM (doses to about 59.6 µM), inactives show at the highest dose activity, negative = inhibition, usual class: inhibitors. A8B2U2. 0.71% of 290,000 active. purified Giardia FBPA; further: potency means the concentration at half of the fitted maximal effect; on the % scale 0 is the no-effect control and ±100 the full control effect; nearly all actives have a fitted effect of over 55% in size
Target sequence (A8B2U2 whole entry, looked up): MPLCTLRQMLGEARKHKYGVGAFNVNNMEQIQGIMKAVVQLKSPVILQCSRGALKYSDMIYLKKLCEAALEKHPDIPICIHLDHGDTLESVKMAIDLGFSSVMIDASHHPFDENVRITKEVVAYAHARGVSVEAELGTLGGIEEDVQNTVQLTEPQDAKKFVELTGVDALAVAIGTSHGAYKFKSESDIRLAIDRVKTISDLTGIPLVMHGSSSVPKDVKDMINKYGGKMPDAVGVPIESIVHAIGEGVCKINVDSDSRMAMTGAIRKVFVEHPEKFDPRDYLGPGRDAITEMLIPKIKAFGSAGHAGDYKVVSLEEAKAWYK
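40 nM FBPA preincubated 10 min at RT with compound (up to 57.5 uM final), then substrate plus GAPDH/TPI/NAD/arsenate coupling and diaphorase/resazurin added. Fluorescence read after 20 min at RT, 525/598 nm.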
Cycloheximide cs: counter-screen hit for Shiga toxin inhibitors, cycloheximide; cell reporter, cycloheximide protein synthesis inhibition counterscreen; max response, %; 12% of 300,000 active; AID 2314; in the data active means max response mostly above about 13%, no sharp cut-off; inactive means mostly below about 14%; further: read at 38.3 µM for the half of the compounds with a filed dose; 0% is about no effect
Numbers without * were called inactive; ? = inconclusive; . = no result shown; [ ] = dose if it differs, or a comment. Shown is part of a subset that was picked to be rich in hits. Unless noted, the call rests on the fitted dose curve; in most records, active means well fitted curve in the direction sought with a large enough effect; inconclusive means small, poorly fitted or top-dose-only effect, or another doubt; inactive means no such curve, though single readings can be large; an effect the other way counts as inactive or inconclusive.

SMILES | TbPYK inhibitor | Shiga toxin inh | Sm TGR inh | LmPK inh | FBPA Giardia inh | Cycloheximide cs
CCOc1ccc(NC(=O)c2c(NC(=O)c3ccco3)sc3c2CCC(C(C)(C)C)C3)cc1 (configuration not stated) | -1% | . | 0% | . | . | .
COc1cc2c3cc1Oc1c(OC)c(OC)cc4c1[C@@H](Cc1ccc(OC(=O)c5ccc([N+](=O)[O-])cc5)c(c1)Oc1ccc(cc1)C[C@@H]3N(C)CC2)N(C)CC4 | . | 7 | . | . | -13% | -4
CCOC(=O)C1(C)CCCN(C(=O)CCc2ccccc2)C1 (configuration not stated) | 3% | . | . | . | . | .
CC(C)S(=O)(=O)c1csc(C(=O)Nc2ccc(F)cc2)c1N | -12% | 53 | -4% | 14µM* | -9% | 42*
CCCCCCOc1ccc(CN2CCN(C)CC2)cc1 | 0% | 134* | -9% | -2% | -12% | 41*
COc1ccc2[nH]cc(CCNc3ncncc3-c3ccc(N(C)C)cc3)c2c1 | . | . | . | . | -22% | .
O=C(Nc1nc(-c2ccc(F)cc2)cs1)c1cnccn1 | -1% | -11 | 5% | 3% | -3% | 2
C#CCN(CC=C)C(=O)c1ccc(OC2CCN(S(=O)(=O)N(C)C)CC2)cc1 | 2% | 62* | -16% | 7% | -4% | 37*
COc1ccc(NC(=O)c2nc3nccc(C)n3n2)cn1 | -8% | 44* | 0% | -22% | -1% | 33*
CCCCc1nc2c(c3c1C[C@H](C)OC3)CN(C(=O)c1cccnc1)CC2 | . | . | . | -4%[11.5 µM] | 0%[12.9 µM] | .
COc1ccc2[nH]c(C(=O)NCc3ccccc3)cc2c1 | -16% | 34 | -3% | -9% | -3% | 8
O=C(NC(=S)Nn1cnnc1)c1ccccc1Cl | -27% | 13 | 0% | -1% | ? | 1
CCOc1cc(C2c3c(n[nH]c3C)C(=O)N2c2ccc(C)cc2)ccc1O (configuration not stated) | 3% | 27 | 18µM* | 0% | 2% | 5
CCN1CCN(CCCOc2ccccc2-c2ccccc2)CC1 | 1% | 3 | . | 0% | ? | 10
CCOC1=C2CN(S(=O)(=O)c3ccc(C)cc3)[C@@H](c3cccs3)C[C@H]2[C@H]2C(=O)N(c3ccccc3)C(=O)[C@H]2C1 | -9% | . | . | . | . | .
COc1ccc(C/C(C)=N/NC(=S)Nc2ccccc2)cc1 | -16% | 86* | -8% | 0% | ? | 42
[O-]/C(=C(\C(=S)Nc1cccc2ccccc12)[n+]1ccccc1)c1cccs1 | 3% | 32 | . | 0% | ? | 19*
COc1cc(/C=N\n2nnnc2N)ccc1OCc1ccc(F)cc1 | 4% | -5 | 5% | 1% | 0% | 33
CCOC(=O)N1CCN(c2nc(-c3ccc(Cl)cc3)cs2)CC1 | -4% | 46* | 4% | 3% | 1% | 36*
O=S(=O)(c1ccc2c(c1)OCCO2)N1CCN(S(=O)(=O)c2ccc3nc(Cl)c(Cl)nc3c2)CC1 | . | 18 | . | . | . | 27*
COc1ccc(S(=O)(=O)NCCCC(=O)Nc2ccc(Sc3ccc(N)cc3)cc2)cc1 | . | -6 | . | . | -1% | 5
O=C(Nc1ccc2c(c1)CCC2)Nc1ccccc1F | 0% | 64* | -3% | -20% | . | 47*
CCOc1ccccc1N1C(=O)NC(=O)/C(=C/c2ccc3c4c(cccc24)CC3)C1=O | ? | -4 | 32µM* | 3% | -22% | 12
COc1ccc(OCc2cc(C(=O)NC(C)c3cnn(C)c3)no2)c(Cl)c1 (configuration not stated) | 2% | 47* | 5% | 2% | . | 38*
Cc1nn(C)cc1CN(C)C(=O)c1cc(COc2ccc(F)cc2F)on1 | 2% | 17 | -1% | -5% | 2% | -3
SMILES | TbPYK inhibitor | Shiga toxin inh | Sm TGR inh | LmPK inh | FBPA Giardia inh | Cycloheximide cs
CSc1ccccc1NC(=O)c1ccc(Cl)s1 | 3% | 49 | 0% | 8% | -18% | 30*
CC(=O)Cc1nsc(Nc2cccc(C)c2)n1 | 2% | 92* | -4% | -8% | -4% | 28*
CCCNC(=S)Nc1ccc(Cl)cc1Cl | 0% | 41* | -22% | 1% | 2% | 1
COc1ccc(CCNC(=O)C/C(C)=N/NC(=O)c2ccc(Cl)cc2Cl)cc1OC | -8% | 9 | -1% | -1% | 5% | 9
O=C(C1=C[C@H](c2ccccc2)C[C@H](OCCCCO)O1)N1CCOCC1 | 1% | -14 | 45µM* | 0% | 7% | 0
Cn1c2ccccc2c2cnn(CC(=O)NCCCN3CCCCC3)c(=O)c21 | -4% | . | 6% | . | . | .
O=c1c2sc3ccccc3c2n(Cc2ccc(F)cc2)c(=O)n1Cc1ccccc1 | 6% | . | -8% | . | . | .
CC(C)(C)c1ccc(S(=O)(=O)Nc2ccc(Cc3ccncc3)cc2)cc1 | 7% | 56 | -29% | 0% | -7% | 22*
N=C(N)SCc1nc2ccccc2c(=O)n1-c1ccccc1 | -10% | 68* | -7% | -15% | -20% | 45*
Cc1ccc(CN(Cc2ccco2)C(=O)c2oc3ccc(C)cc3c2C)cc1 | 5% | . | -1% | . | . | .
Cc1ccc(-n2sc3ccccc3c2=O)cc1S(=O)(=O)N1CCCCC1 | 4µM* | 15 | -20% | -3% | ? | 12*
CC12C(=O)N(Cc3ccco3)C(=O)C1C1c3ccccc3C2c2ccccc21 (configuration not stated) | 4% | 42 | -26% | 10% | -9% | 46*
CO/N=C(/C(=O)N[C@@H]1C(=O)N2C(C(=O)O)=C(CSc3nnnn3C)CS[C@H]12)c1csc(N)n1 | -13% | . | . | . | . | .
CCOc1ccc(NC(=O)CCS(=O)(=O)c2ccc3nc(C)sc3c2)cc1 | 1% | . | 4% | . | . | .
COc1cccc(C(=O)Nc2cnc(NC(=O)c3ccco3)cc2C)c1 | 5% | 47* | -13% | 0% | 3% | 16*
Cc1csc(CN(C)C(=O)C2CCC(=O)N(CCCc3ccccc3)C2)n1 (configuration not stated) | 4% | -12 | 0% | 0% | -11% | -2
CCC(C)NC(=O)c1cc(CC(C)C)on1 (configuration not stated) | 0% | 59* | -1% | -7% | -1% | 49*
O=C(Cc1ccc(Br)cc1)N1CCOCC1 | -8% | 23 | 15% | 1% | -15% | 11*
O=C(NNC(=O)c1cccnc1Cl)c1ccc(F)cc1 | 0% | -3 | 3% | -5% | . | 3
CC(=O)c1ccc(N2CCCCC2)c(F)c1 | 2% | -5 | ? | 9% | 3% | 16*
CCCN(S(=O)(=O)c1ccc(OCC)cc1)S(=O)(=O)c1cccs1 | 0% | 37* | -2% | 4% | -19% | 28*
O=C(O)CSCC(=O)N1CCN(Cc2ccc3c(c2)OCO3)CC1 | -6% | -1 | 1% | 0% | 4% | 3

Screens as filed in PubChem BioAssay.
